# Data published in PubChem BioAssay (NCATS).
# Results filed as inconclusive are left out. A call without a number means that no potency is given here. The source made the active and inactive calls. Unless noted, the call rests on the fitted dose curve.
# Legend:
# [1] = biological target: Peroxisome proliferator-activated receptor delta (Homo sapiens) (UniProt Q03181); test: qHTS assay for small molecule agonists of peroxisome proliferator-activated receptor delta signaling (AID 588534)
# Procedure, shortened: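 Cell-based beta-lactamase reporter assay run in agonist mode: cells seeded and incubated 5 hrs at 37 C, compounds added and incubated 18 hrs at 37 C. CCF4 dye fluorescence read after 2 hrs at RT; EC50 and efficacy from Hill fits.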
# [2] = biological target: Nuclear receptor ROR-gamma (Homo sapiens) (UniProt P51449); test: qHTS assay for small molecule antagonists of the retinoid-related orphan receptor gamma (ROR-gamma) signaling pathway (AID 651802; active means well fitted curve in the direction sought with a large enough effect; an effect the other way counts as inactive or inconclusive; further: nearly all actives have a fitted effect of over 60% in size; further: potency means the concentration at half of the fitted maximal effect)
# Procedure, shortened: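 CHO cells carrying TET-inducible ROR-gamma and an ROR response element–luciferase reporter were exposed to compound, then induced with doxycycline. After 16hr at 37C, luminescence was read; lower signal indicates antagonism.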
# [3] = biological target: Peroxisome proliferator-activated receptor gamma (Homo sapiens) (UniProt P37231); test: qHTS assay for small molecule agonists of peroxisome proliferator-activated receptor gamma signaling (AID 588536; active means well fitted curve in the direction sought with a large enough effect in the signal ratio, with a control signal flat, not every such curve was filed as active; the % refers to the signal ratio)
# Procedure, shortened: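 Test agents, titrated, stimulated HEK293 UAS-bla cells overnight (16 h, 37 C). Substrate CCF4 was then added for two hours at room temperature before fluorescence reading.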
# [4] = biological target: Peroxisome proliferator-activated receptor gamma (Homo sapiens) (UniProt P37231); test: qHTS assay for small molecule antagonists of peroxisome proliferator-activated receptor gamma signaling (AID 588537; active means well fitted inhibition curve with a large enough effect in the signal ratio, with a control signal flat, not every such curve was filed as active; the % refers to the signal ratio;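 further: reporter cells co-stimulated with 50 nM rosiglitazone agonist during compound treatment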)
# Procedure, shortened: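 PPAR-gamma-UAS-bla HEK293 cells (3000/well, 1% charcoal/dextran-stripped FBS) were preincubated 6-6.5 h at 37 C, given titrated compounds, then stimulated with 50 nM rosiglitazone for 16 h. Beta-lactamase activity was read with CCF4 dye; IC50 came from Hill fits.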
# [5] = biological target: Vitamin D3 receptor (Homo sapiens) (UniProt P11473); test: qHTS assay for small molecule antagonists of vitamin D receptor signaling (AID 588541);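 further: receptor activated by calcitriol during compound treatment; series mostly up to about 77 µM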
# Procedure, shortened: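 VDR-UAS-bla HEK293T cells (2000/well, 2% charcoal-stripped FBS) were treated with titrated compounds plus 1-alpha,25-dihydroxyvitamin D3 (50 nM or 3 nM final) for 16 h at 37 C. CCF4 beta-lactamase fluorescence was read; Hill fits gave IC50.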
# [6] = qHTS assay for small molecule agonists of retinoid X receptor alpha signaling (AID 588544); details: HEK293T RXRa-UAS-bla, beta-lactamase reporter, 18 h; 530 nm emission
# [7] = biological target: Retinoic acid receptor RXR-alpha (Homo sapiens) (UniProt P19793); test: as above
# [8] = qHTS assay for small molecule antagonists of retinoid X receptor alpha signaling (AID 588546; active means well fitted inhibition curve with a large enough effect in the signal ratio, with a control signal flat, not every such curve was filed as active; the % refers to the signal ratio;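 further: cells stimulated with 9-cis-retinoic acid as agonist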); details: HEK293T RXRa-UAS-bla, beta-lactamase ratio, antagonist mode; measured here: W530 green channel, cytotoxicity proxy
# Procedure, shortened: (§1)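 Beta-lactamase reporter inhibition, read as CCF4 fluorescence ratio (ex 405, em 460/530 nm) after 2 h at RT. HEK293T UAS-bla cells, 2500/well, were stimulated with 9-cis-RA at 500 or 100 nM final alongside test compound for 18 h at 37 C.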
# [9] = biological target: Retinoic acid receptor RXR-alpha (Homo sapiens) (UniProt P19793); test: as above; details: HEK293T RXRa-UAS-bla, beta-lactamase ratio, antagonist mode
# Procedure, shortened: as §1
# [10] = qHTS assay for small molecule agonists of the antioxidant response element (ARE) signaling pathway (AID 651741; active means well fitted activation curve with a large enough effect in the signal ratio; the % refers to the signal ratio; further: potency means the concentration at half of the fitted maximal effect)
# Procedure, shortened: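 ARE-bla HepG2 cells (beta-lactamase reporter under ARE control) were plated at 2,000 cells/well, preincubated 5 h at 37 C/5% CO2, then treated with DMSO-dissolved compounds for 16 h at 37 C; LiveBLAzer B/G FRET substrate added, fluorescence read after 2 h at room temperature.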
# [11] = qHTS assay for small molecule activators of the p53 signaling pathway (AID 651743; active means well fitted activation curve with a large enough effect in the signal ratio, not every such curve was filed as active; the % refers to the signal ratio; further: series mostly up to about 92 µM); details: HCT-116 p53RE-bla, beta-lactamase FRET ratio, 16 h; activation: stronger effect = higher value
# Procedure, shortened: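 p53RE-bla HCT-116 cells with a stably integrated beta-lactamase reporter under p53 response elements were plated, rested 5 hours at 37 C/5% CO2, then exposed to compounds in DMSO for 16 hours at 37 C. LiveBLAzer B/G FRET substrate was read after 2 hours at room temperature.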
# [12] = qHTS assay for small molecule activators of the nuclear factor-kappa B (NF-kB) signaling pathway (AID 651749; active means well fitted activation curve with a large enough effect in the signal ratio; the % refers to the signal ratio; further: series mostly up to about 77 µM); details: NF-kB-bla ME-180 cells, beta-lactamase FRET ratio, 16 h; activation: stronger effect = higher value
# Procedure, shortened: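 ME-180 cells stably carrying a beta-lactamase reporter under an NF-kB response element were exposed to compound or DMSO vehicle for 16 hr at 37C, 5% CO2. Pathway activation was read by FRET, since reporter expression disrupts FRET.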
# [13] = qHTS assay for environmental chemicals that activate the Aryl hydrocarbon Receptor (AhR) signaling pathway (AID 651777; active means well fitted curve in the direction sought with a large enough effect; an effect the other way counts as inactive or inconclusive; further: nearly all actives have a fitted effect of over 15% in size); details: 1A2-DRE human hepatoma cells, luciferase, 24 h; activation: stronger effect = higher value
# Procedure, shortened: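 Induction of CYP1A2 transcription through AhR is detected by luciferase in 1A2-DRE hepatoma cells. Compounds or DMSO act for 24 hr at 37 C before a 30 min One-Glo step at room temperature.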
# [14] = biological target: Peroxisome proliferator-activated receptor alpha (Homo sapiens) (UniProt Q07869); test: qHTS assay for small molecule agonists of the peroxisome proliferator-activated receptor alpha (PPARalpha) signaling pathway (AID 651778; active means well fitted curve in the direction sought with a large enough effect; an effect the other way counts as inactive or inconclusive); details: PathHunter PPARalpha complementation, chemiluminescence, 6 h; max response: stronger effect = higher value
# Procedure, shortened: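 Cells plated at 2,000/well and held overnight at 37 C, 5% CO2, then compound added by pin tool for 6 hr; after PathHunter detection reagent and 60 min at room temperature, chemiluminescence from enzyme complementation was read.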
# [15] = qHTS assay for small molecule agonists of the antioxidant response element (ARE) signaling pathway measured by Nrf2-dependant transcriptional activity (AID 720636; active means well fitted curve in the direction sought with a large enough effect in the repeat runs; an effect the other way counts as inactive or inconclusive;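 further: HepG2 cells with an ARE-driven luciferase reporter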)
# Procedure, shortened: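 We exposed ARE-luc HepG2 cells, seeded in assay medium with 1% dialyzed FBS and allowed 6 hr to adhere, to test compounds overnight (16 hr, 37 C) before measuring luciferase with ONE-Glo.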
# [16] = qHTS assay for small molecule agonists of the antioxidant response element (ARE) signaling pathway measured by Nrf2-dependant transcriptional activity - cell viability counter screen (AID 720653; active means well fitted curve in the direction sought with a large enough effect in the repeat runs; an effect the other way counts as inactive or inconclusive); details: ARE-bla HepG2 viability, CellTiter-Glo ATP luminescence, 16 h; max response: stronger effect = lower value
# Procedure, shortened: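 ARE-bla HepG2 cells (2,000/well) rested 5 hrs at 37C/5% CO2, then exposed to compounds in DMSO for 16 hrs. Viability was read in the same wells as intracellular ATP by luminescence, 30 min at room temperature after reagent addition.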
# [17] = qHTS assay for cell viability of HEK293 cells (AID 743288; active means well fitted curve in the direction sought with a large enough effect; an effect the other way counts as inactive or inconclusive; further: nearly all actives have a fitted effect of over 50% in size); details: ATP luminescence (CellTiter-Glo), 18 h; max response: stronger effect = lower value
# Procedure, shortened: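 Parental HEK293 cells, 2,000 per well, preincubated at least 5 h at 37 C, then exposed to compounds in DMSO for 18 h at 37 C. Viability by CellTiter-Glo ATP luminescence after 30 min at room temperature.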
# [18] = qHTS assay for cell viability of the p53RE-bla HCT-116 cell line (AID 743292; active means well fitted curve in the direction sought with a large enough effect; an effect the other way counts as inactive or inconclusive; further: nearly all actives have a fitted effect of over 55% in size)
# Procedure, shortened: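 In this qHTS counter-screen, metabolically competent p53RE-bla HCT-116 cells were counted via their ATP content. Compounds were applied for 16 h at 37 C and luciferase-coupled luminescence was measured.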
# [19] = biological target: Nuclear receptor subfamily 1 group I member 2 (Rattus norvegicus) (UniProt Q9R1A7); test: qHTS assay for small molecule activators of the rat pregnane X receptor (rPXR) signaling pathway (AID 651751; call rule not given here); details: rPXR reporter cells, luciferase (One-Glo), 24 h
# [20] = qHTS assay for small molecule activators of the human pregnane X receptor (PXR) signaling pathway (AID 720659; call rule not given here)
# [21] = biological target: Voltage-gated inwardly rectifying potassium channel KCNH2 (Homo sapiens) (UniProt Q12809); test: qHTS Assay for Small Molecule Inhibitors of the Human hERG Channel Activity (AID 588834; active means well fitted curve in the direction sought with a large enough effect; an effect the other way counts as inactive or inconclusive;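 further: top concentration of the series differs between compounds; lower thallium flux fluorescence means stronger hERG block; nearly all actives have a fitted effect of over 50% in size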)
# Procedure, shortened: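 U2OS cells BacMam-transduced with hERG, 2000 cells/well, compound ~10 min at 37 °C before stimulation buffer. FluxOR thallium flux fluorescence read kinetically on FDSS; decrease indicates block; AC50 from Hill fits.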
# [22] = qHTS assay for small molecule disruptors of the mitochondrial membrane potential - 1 hr assay (AID 651754); further: potency means the concentration at half of the fitted maximal effect; nearly all actives have a fitted effect of over 35% in size
# Procedure, shortened: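 HepG2 cells, attached overnight at 37C, were exposed to compound or DMSO vehicle for 1 hr at 37C, 5% CO2, then stained with Mito-MPS dye for 30 min. Red aggregate versus green monomer fluorescence reports membrane potential.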
# [23] = qHTS assay for small molecule disruptors of the mitochondrial membrane potential - 5 hr assay (AID 651755); further: potency means the concentration at half of the fitted maximal effect; nearly all actives have a fitted effect of over 40% in size
# Procedure, shortened: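 HepG2 cells, attached overnight at 37C, were exposed to compound or DMSO for 5 hr at 37C, 5% CO2. Mito-MPS dye was then added for 30 min, and fluorescence read at 490/535 nm (monomers) and 540/590 nm (aggregates).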
# [24] = qHTS assay for small molecule antagonists of peroxisome proliferator-activated receptor delta signaling (AID 588535; active means well fitted inhibition curve with a large enough effect in the signal ratio, with a control signal flat, not every such curve was filed as active; the % refers to the signal ratio;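 on max response: cells co-treated with a PPAR-delta agonist as stimulator during compound exposure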); details: HEK293T PPARd-UAS-bla, beta-lactamase FRET ratio, 18 h; 460 nm channel
# Procedure, shortened: (§2)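 GeneBLAzer PPAR-delta-UAS-bla HEK293T cells in medium with 2% charcoal/dextran FBS were preincubated 5 hrs at 37 C, then given compounds, incubated 18 hrs at 37 C, and read by CCF4 beta-lactamase fluorescence; IC50 from Hill fits.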
# [25] = biological target: Peroxisome proliferator-activated receptor delta (Homo sapiens) (UniProt Q03181); test: as above
# Procedure, shortened: as §2
# [26] = biological target: Vitamin D3 receptor (Homo sapiens) (UniProt P11473); test: qHTS assay for small molecule agonists of vitamin D receptor signaling (AID 588543)
# Procedure, shortened: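 VDR-UAS-bla HEK293T cells, 2000/well, 2% charcoal-stripped FBS; compound titration 16 h at 37 C; CCF4 beta-lactamase ratio read. Normalized to 50 nM 1-alpha,25-dihydroxyvitamin D3 (100%) and DMSO; Hill fit gives EC50, efficacy.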
# [27] = biological target: Thyroid hormone receptor beta (Homo sapiens) (UniProt P10828); test: qHTS assay for small molecule agonists of thyroid hormone receptor beta signaling (AID 588545)
# Procedure, shortened: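 Compounds were tested as agonists in TR-UAS-bla-GripTite HEK 293 cells. After 18 hrs at 37 C, CCF4 substrate was added and fluorescence read after 2 hrs at room temperature.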
# [28] = biological target: Thyroid hormone receptor beta (Homo sapiens) (UniProt P10828); test: qHTS assay for small molecule antagonists of thyroid hormone receptor beta signaling (AID 588547; active means well fitted inhibition curve with a large enough effect in the signal ratio, with a control signal flat, not every such curve was filed as active; the % refers to the signal ratio;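 further: cells stimulated with 0.4 nM T3 agonist during compound exposure; series mostly up to about 77 µM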); details: TR-UAS-bla HEK293, beta-lactamase ratio, antagonist mode, 18 h
# Procedure, shortened: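 TR-UAS-bla GripTite HEK293 cells in 2% charcoal/dextran FBS medium were preincubated 4 h at 37 C, given compound (0.59 nM to 92 uM) plus 0.4 nM T3 (final) for 18 h, then CCF4 for 2 h at RT; Hill fit gave IC50.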
# Chain of Vitamin D3 receptor (Homo sapiens) (P11473 whole entry, looked up): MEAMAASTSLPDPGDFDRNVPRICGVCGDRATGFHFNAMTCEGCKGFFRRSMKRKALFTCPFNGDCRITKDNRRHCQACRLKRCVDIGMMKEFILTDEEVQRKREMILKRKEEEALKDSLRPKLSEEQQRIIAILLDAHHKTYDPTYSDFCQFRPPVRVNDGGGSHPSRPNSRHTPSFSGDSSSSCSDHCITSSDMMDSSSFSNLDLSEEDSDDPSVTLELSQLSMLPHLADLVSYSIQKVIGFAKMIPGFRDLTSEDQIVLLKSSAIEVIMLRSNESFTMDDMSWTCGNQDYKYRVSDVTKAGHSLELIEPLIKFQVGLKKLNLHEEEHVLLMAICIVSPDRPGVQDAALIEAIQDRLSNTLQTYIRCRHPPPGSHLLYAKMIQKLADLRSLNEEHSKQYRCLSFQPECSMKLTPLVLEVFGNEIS
# Chain of Nuclear receptor subfamily 1 group I member 2 (Rattus norvegicus) (Q9R1A7 whole entry, looked up): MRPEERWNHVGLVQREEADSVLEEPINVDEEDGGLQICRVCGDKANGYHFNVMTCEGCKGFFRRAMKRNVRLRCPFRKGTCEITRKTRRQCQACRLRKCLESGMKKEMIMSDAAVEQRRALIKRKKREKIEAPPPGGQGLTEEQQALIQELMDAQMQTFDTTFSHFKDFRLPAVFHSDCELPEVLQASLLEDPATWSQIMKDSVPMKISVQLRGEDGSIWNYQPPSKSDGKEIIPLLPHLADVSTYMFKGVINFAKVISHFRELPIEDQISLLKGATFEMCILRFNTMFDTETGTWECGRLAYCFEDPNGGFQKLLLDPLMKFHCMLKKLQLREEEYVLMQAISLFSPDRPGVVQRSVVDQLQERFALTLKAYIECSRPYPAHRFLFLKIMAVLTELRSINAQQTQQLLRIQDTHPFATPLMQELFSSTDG
# Chain of Peroxisome proliferator-activated receptor delta (Homo sapiens) (Q03181 whole entry, looked up): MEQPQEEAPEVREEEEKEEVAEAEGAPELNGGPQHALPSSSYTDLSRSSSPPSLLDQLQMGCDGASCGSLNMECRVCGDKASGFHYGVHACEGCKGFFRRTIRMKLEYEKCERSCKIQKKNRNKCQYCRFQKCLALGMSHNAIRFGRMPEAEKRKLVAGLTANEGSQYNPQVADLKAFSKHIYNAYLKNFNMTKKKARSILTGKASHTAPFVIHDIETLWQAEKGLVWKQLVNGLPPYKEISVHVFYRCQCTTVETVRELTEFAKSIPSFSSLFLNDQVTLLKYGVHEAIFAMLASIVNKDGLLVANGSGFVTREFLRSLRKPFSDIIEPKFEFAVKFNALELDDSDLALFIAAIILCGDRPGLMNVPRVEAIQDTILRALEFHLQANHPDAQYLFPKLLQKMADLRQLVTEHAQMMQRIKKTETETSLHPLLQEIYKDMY
# Chain of Peroxisome proliferator-activated receptor alpha (Homo sapiens) (Q07869 whole entry, looked up): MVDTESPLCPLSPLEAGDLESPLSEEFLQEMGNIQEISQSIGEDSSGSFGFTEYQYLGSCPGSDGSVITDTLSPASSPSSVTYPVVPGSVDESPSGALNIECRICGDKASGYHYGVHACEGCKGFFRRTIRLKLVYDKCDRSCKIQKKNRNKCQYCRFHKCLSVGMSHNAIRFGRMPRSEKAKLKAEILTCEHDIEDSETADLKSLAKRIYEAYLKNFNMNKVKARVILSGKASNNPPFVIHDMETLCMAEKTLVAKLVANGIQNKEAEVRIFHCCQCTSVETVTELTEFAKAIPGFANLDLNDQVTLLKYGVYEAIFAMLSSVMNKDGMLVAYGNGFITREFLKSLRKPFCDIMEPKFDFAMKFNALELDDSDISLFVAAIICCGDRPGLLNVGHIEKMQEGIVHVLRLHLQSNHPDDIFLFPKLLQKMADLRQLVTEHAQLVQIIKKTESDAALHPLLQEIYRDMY
# Chain of Retinoic acid receptor RXR-alpha (Homo sapiens) (P19793 whole entry, looked up): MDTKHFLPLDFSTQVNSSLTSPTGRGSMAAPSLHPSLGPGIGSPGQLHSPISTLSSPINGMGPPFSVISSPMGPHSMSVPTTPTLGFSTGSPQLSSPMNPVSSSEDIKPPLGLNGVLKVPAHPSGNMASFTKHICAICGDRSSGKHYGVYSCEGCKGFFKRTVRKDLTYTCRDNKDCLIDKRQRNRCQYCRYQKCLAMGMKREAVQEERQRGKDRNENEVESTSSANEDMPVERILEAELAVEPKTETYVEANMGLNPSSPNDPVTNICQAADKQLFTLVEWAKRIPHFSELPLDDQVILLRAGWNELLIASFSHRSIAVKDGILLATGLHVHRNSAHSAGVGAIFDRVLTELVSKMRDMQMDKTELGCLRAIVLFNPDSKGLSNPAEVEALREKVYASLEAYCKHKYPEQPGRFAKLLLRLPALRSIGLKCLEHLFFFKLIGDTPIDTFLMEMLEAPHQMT
# Chain of Nuclear receptor ROR-gamma (Homo sapiens) (P51449 whole entry, looked up): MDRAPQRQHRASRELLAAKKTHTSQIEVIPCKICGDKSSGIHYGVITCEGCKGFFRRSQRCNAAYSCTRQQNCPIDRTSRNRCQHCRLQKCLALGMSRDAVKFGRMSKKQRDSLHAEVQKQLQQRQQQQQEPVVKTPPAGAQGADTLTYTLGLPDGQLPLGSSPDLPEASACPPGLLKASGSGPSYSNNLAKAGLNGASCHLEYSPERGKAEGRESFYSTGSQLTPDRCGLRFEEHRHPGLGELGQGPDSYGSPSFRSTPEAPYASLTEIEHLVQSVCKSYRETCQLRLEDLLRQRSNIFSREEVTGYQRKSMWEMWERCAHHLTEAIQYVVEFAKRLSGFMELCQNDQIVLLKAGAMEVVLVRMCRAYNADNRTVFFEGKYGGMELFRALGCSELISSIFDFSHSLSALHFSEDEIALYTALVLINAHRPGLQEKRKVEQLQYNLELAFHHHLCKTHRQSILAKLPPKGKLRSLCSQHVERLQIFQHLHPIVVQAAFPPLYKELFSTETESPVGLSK
# Chain of Peroxisome proliferator-activated receptor gamma (Homo sapiens) (P37231 whole entry, looked up): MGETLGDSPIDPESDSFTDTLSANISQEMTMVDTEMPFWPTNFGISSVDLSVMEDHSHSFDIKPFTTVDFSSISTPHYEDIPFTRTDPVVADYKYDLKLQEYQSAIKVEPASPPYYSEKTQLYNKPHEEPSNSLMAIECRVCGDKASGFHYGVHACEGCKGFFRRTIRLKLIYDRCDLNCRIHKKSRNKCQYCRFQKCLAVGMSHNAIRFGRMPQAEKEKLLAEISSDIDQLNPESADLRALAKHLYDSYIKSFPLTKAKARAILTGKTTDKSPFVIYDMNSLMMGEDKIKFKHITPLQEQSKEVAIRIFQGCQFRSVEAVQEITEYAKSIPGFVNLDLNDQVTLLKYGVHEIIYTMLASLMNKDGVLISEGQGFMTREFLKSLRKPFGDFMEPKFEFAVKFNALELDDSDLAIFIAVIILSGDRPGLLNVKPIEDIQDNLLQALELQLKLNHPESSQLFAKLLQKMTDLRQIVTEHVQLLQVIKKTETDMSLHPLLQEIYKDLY
# Chain of Thyroid hormone receptor beta (Homo sapiens) (P10828 whole entry, looked up): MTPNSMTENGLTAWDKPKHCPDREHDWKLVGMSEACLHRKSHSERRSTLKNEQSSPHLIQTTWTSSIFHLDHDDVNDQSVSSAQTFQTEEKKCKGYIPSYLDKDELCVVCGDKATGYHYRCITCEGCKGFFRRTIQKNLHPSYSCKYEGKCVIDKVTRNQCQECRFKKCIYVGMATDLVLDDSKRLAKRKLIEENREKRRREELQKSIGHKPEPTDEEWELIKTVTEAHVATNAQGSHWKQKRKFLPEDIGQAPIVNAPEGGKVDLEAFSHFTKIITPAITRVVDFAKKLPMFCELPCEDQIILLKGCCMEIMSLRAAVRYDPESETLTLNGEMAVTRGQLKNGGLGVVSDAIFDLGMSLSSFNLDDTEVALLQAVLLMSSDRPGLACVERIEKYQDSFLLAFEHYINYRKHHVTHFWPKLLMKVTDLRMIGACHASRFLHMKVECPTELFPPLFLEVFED
# Chain of Voltage-gated inwardly rectifying potassium channel KCNH2 (Homo sapiens) (Q12809 whole entry, looked up): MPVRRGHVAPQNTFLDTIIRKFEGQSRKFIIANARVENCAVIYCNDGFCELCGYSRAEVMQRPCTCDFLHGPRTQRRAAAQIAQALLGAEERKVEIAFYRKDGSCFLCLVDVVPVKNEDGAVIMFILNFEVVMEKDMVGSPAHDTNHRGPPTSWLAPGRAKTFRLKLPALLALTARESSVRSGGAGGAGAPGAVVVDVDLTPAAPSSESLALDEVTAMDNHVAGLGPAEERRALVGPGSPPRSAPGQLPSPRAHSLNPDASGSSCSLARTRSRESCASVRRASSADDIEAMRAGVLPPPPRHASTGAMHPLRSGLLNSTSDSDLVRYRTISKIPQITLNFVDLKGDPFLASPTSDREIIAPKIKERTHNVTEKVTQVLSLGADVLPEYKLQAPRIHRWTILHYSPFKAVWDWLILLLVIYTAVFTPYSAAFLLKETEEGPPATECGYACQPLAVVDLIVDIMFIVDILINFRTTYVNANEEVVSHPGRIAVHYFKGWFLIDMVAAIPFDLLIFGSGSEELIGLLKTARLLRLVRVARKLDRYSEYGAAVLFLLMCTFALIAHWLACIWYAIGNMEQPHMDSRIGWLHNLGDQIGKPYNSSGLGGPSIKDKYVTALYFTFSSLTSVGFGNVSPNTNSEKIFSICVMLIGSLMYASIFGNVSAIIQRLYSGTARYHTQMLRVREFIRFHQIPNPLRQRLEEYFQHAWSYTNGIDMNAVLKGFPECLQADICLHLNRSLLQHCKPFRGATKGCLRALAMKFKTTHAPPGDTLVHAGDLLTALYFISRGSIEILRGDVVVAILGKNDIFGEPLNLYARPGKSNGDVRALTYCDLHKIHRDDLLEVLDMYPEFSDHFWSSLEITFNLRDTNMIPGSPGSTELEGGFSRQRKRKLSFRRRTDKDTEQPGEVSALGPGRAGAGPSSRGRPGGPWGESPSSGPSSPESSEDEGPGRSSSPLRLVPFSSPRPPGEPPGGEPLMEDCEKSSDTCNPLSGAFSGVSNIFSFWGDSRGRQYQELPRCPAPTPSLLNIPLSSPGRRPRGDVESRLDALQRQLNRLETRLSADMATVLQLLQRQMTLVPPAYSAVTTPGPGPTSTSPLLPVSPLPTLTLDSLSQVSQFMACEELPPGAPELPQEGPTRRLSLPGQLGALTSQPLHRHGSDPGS
compound,measurement,setting,value
c1c[nH]cn1,outcome,[1],inactive
same,Potency,[2],inactive
CC1(C)C(=O)NC(=O)N1CO,outcome,[1],inactive
CC1=NNC(=O)N(/N=C/c2cccnc2)C1,outcome,[1],inactive
same,Potency,[3],inactive
same,Potency,[4],inactive
same,Potency,[5],inactive
same,max response,[6],-7.06%
same,Potency,[7],inactive
same,max response,[8],-9.27%
same,max response,[9],-13.2% (inactive)
same,Potency,[10],inactive
same,activation,[11],3.81% (inactive)
same,activation,[12],0.0556% (inactive)
same,activation,[13],-0.299% (inactive)
same,max response,[14],-0.256% (inactive)
same,Potency,[15],inactive
same,max response,[16],-9.52% (inactive)
same,max response,[17],-11.1% (inactive)
same,Potency,[18],inactive
same,max response,[19],-1.81% (inactive)
same,outcome,[20],inactive
NCCN,outcome,[1],inactive
same,Potency,[21],inactive
Oc1cc(Cl)cc(Cl)c1Cl,outcome,[1],inactive
same,Potency,[10],66.8 µM (active)
same,Potency,[22],42.2 µM (active)
same,Potency,[23],42.2 µM (active)
same,Potency,[2],18.8 µM (active)
CCC(C)(CC)c1cc(NC(=O)c2c(OC)cccc2OC)on1,outcome,[1],inactive
same,max response,[24],7.62%
same,Potency,[25],inactive
same,Potency,[3],inactive
same,Potency,[4],inactive
same,Potency,[5],inactive
same,outcome,[26],inactive
same,max response,[6],12.1%
same,Potency,[7],inactive
same,Potency,[27],inactive
same,max response,[8],5.81%
same,max response,[9],-17.5% (inactive)
same,activity change % (negative = inhibition),[28],0.364% (inactive)
same,activation,[12],-0.691% (inactive)
same,activation,[13],0.26% (inactive)
same,max response,[14],-1.49% (inactive)
same,Potency,[15],inactive
same,max response,[16],10.3% (inactive)
same,max response,[17],-25.2% (inactive)
same,Potency,[18],inactive
Oc1ccc(C(c2ccc(O)cc2)(C(F)(F)F)C(F)(F)F)cc1,outcome,[1],inactive
same,max response,[24],-38.3%
same,Potency,[25],inactive
same,Potency,[5],inactive
same,outcome,[26],inactive
same,Potency,[27],inactive
same,Potency,[10],48.6 µM (active)
same,activation,[11],22.5% (inactive)
same,activation,[13],0.672% (inactive)
same,max response,[14],-3.57% (inactive)
same,Potency,[15],inactive
same,max response,[16],-1.13% (inactive)
same,max response,[17],-18.6% (inactive)
same,Potency,[18],inactive
same,max response,[19],0.831% (inactive)
O=NO,outcome,[1],inactive
same,Potency,[2],inactive
O=C1OC(=O)c2c(Br)c(Br)c(Br)c(Br)c21,outcome,[1],inactive
same,Potency,[2],inactive
Cc1ccccc1C,outcome,[1],inactive
same,Potency,[4],inactive
NC(=O)c1ccccc1[N+](=O)[O-],outcome,[1],inactive
CCCCCCCC/C=C\CCCCCCCCCCCCC,outcome,[1],inactive
Cc1cccc(Br)c1,outcome,[1],inactive
CCCC(=O)OC(=O)CCC,outcome,[1],inactive
CC1=CC(C)(C)Nc2ccccc21,outcome,[1],inactive
CC(CCl)OC(C)CCl (centres undefined),outcome,[1],inactive
same,Potency,[2],inactive
COP(=O)(NC(C)=O)SC (centres undefined),outcome,[1],inactive
same,max response,[24],-7.01%
same,Potency,[25],inactive
same,Potency,[3],inactive
same,Potency,[4],inactive
same,Potency,[5],inactive
same,outcome,[26],inactive
same,max response,[6],4.58%
same,Potency,[7],inactive
same,Potency,[27],inactive
same,max response,[8],3.46%
same,max response,[9],-12.8% (inactive)
same,activity change % (negative = inhibition),[28],-13.5% (inactive)
same,Potency,[10],inactive
same,activation,[13],-1.62% (inactive)
same,max response,[14],-0.657% (inactive)
same,Potency,[15],inactive
same,max response,[16],-8.51% (inactive)
same,max response,[17],-8.22% (inactive)
same,Potency,[18],inactive
same,max response,[19],-1.19% (inactive)
same,outcome,[20],inactive
